Reference: PubChem BioAssay (NCATS)
Inconclusive results are not listed. Where a call stands in place of a potency, no number is given. Activity calls are given as the source filed them. The call rests on the fitted dose curve; in most records, active means well fitted curve in the direction sought with a large enough effect; inconclusive means small, poorly fitted or top-dose-only effect, or another doubt; inactive means no such curve, though single readings can be large; an effect the other way counts as inactive or inconclusive.

Experiments:
[1] = biological target: Voltage-gated inwardly rectifying potassium channel KCNH2 (Homo sapiens) (UniProt Q12809); assay: qHTS Assay for Small Molecule Inhibitors of the Human hERG Channel Activity (AID 588834);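 further: lower thallium flux fluorescence means stronger hERG block; nearly all actives have a fitted effect of over 50% in size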; further: potency means the concentration at half of the fitted maximal effect
Outline: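 Cells were infected with hERG-BacMam virus for 4 hrs at room temperature, grown overnight, then seeded at 2000/well. After dye loading and roughly 10 min compound treatment, thallium influx was triggered and fluorescence recorded.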

[2] = biological target: Luciferin 4-monooxygenase (Photinus pyralis) (UniProt P08659); assay: Biochemical firefly luciferase enzyme assay for NPC (AID 624030); further: nearly all actives have a fitted effect of over 70% in size; further: potency means the concentration at half of the fitted maximal effect
Outline: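 Counter-screen for direct inhibition of the luciferase enzyme by approved-drug library compounds, run at 10 nM enzyme in 50 mM Tris acetate (final). Luminescence was read within 5 min of enzyme-buffer addition and normalized to PTC124 versus DMSO (0%).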

[3] = S16 Schwann cell viability assay (CellTiter-Glo assay) (AID 624031);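 further: native untransfected S16 rat Schwann cells; series mostly up to about 58 µM; nearly all actives have a fitted effect of over 70% in size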
Outline: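 Counter-screen for cytotoxicity: parental S16 rat Schwann cells lacking the PMP22 reporters, treated 24 h with compound, viability from cellular ATP by CellTiter-Glo luminescence, normalized to DMSO (0%) and no-cell wells.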

Sequence of Luciferin 4-monooxygenase (Photinus pyralis) (P08659 whole entry, looked up): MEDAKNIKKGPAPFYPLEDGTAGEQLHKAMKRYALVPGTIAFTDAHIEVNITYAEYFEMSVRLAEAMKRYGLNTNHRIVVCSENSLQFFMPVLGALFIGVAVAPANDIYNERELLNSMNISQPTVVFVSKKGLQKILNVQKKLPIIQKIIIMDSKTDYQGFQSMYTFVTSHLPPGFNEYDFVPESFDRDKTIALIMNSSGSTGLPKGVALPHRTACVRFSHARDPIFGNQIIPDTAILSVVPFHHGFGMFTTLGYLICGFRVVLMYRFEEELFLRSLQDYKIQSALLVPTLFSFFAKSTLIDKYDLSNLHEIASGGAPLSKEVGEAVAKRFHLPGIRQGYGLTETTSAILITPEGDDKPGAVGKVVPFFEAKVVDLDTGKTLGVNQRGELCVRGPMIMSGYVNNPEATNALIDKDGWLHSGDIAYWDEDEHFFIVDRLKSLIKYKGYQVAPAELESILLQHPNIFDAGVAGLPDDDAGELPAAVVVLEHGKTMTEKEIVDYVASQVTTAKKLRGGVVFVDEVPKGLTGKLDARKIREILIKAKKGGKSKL
Sequence of Voltage-gated inwardly rectifying potassium channel KCNH2 (Homo sapiens) (Q12809 whole entry, looked up): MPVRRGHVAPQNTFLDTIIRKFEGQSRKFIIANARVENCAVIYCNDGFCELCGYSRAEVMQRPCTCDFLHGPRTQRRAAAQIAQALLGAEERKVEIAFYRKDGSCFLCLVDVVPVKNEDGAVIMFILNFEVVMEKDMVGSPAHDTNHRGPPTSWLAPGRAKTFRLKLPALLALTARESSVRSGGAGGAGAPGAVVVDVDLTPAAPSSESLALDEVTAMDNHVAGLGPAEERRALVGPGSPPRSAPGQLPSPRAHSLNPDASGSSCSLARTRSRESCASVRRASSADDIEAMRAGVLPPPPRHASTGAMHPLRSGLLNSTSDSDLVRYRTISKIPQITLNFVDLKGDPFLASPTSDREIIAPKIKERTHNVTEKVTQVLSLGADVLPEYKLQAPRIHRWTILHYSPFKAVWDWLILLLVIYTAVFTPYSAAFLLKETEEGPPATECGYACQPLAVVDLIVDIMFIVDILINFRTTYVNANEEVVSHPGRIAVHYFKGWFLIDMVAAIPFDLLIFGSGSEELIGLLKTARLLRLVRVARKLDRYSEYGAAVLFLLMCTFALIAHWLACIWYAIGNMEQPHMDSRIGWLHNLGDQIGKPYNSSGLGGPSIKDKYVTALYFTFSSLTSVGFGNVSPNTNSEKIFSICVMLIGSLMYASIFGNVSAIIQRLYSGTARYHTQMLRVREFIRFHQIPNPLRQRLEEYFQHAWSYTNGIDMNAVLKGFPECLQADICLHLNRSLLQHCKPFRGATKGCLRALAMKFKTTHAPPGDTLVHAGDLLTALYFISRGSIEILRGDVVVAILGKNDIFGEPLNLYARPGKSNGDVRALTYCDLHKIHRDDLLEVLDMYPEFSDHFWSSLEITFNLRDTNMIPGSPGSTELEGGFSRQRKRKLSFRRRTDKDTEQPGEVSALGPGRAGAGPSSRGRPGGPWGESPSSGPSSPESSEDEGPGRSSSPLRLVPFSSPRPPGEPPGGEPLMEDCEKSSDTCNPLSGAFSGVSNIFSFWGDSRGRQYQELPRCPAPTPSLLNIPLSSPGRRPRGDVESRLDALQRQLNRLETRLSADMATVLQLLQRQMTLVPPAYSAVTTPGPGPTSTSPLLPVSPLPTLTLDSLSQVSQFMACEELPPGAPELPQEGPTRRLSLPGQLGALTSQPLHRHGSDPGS

Row | SMILES | Potency [1] | Potency [2] | outcome [3]
1 | Cc1[nH]c(C)c(Cl)c(=O)c1Cl | inactive | inactive | inactive
2 | COc1cc(O)cc(O)c1 | inactive | inactive | inactive
3 | CC(CN(C)C)C(C)(O)Cc1ccc(Cl)cc1 (stereo not given) | 14.1 µM (active) | inactive | inactive
4 | CCN(CC)S(=O)(=O)c1ccc(C(=O)O)cc1 | inactive | inactive | inactive
5 | Cn1c(=O)c2c(ncn2CCO)n(C)c1=O | inactive | inactive | inactive
6 | COc1cc(C(=O)NCCCCCC(=O)O)cc(OC)c1OC | inactive | inactive | inactive
7 | CC(=O)NCc1c(I)c(NC(C)=O)c(I)c(C(=O)O)c1I | inactive | inactive | inactive
8 | COc1ccc(Cc2cnc(N)nc2N)cc1OC | inactive | inactive | inactive
9 | C[C@H]1COc2c(C3(N)CC3)c(F)cc3c(=O)c(C(=O)O)cn1c23 | inactive | inactive | inactive
10 | O=C(O)c1ccc(OCCCOc2ccc(C(=O)O)cc2)cc1 | inactive | inactive | inactive
11 | Cc1cc(C)c(NC(=O)CN(CC(=O)O)CC(=O)O)c(C)c1Br | inactive | inactive | inactive
12 | O=C(Cn1ccnc1[N+](=O)[O-])NCCO | inactive | inactive | inactive
13 | Cc1c(Cn2ccnc2)c2ccccc2n1CCC(=O)O | inactive | inactive | inactive
14 | Cc1c(I)c(=O)n(-c2ccccc2)n1C | inactive | inactive | inactive
15 | O=C(Cn1ccnc1[N+](=O)[O-])NCc1ccccc1 | inactive | inactive | inactive
16 | CC(=O)Nc1ccc(OCCOCCOc2ccc(NC(C)=O)cc2)cc1 | inactive | inactive | inactive
17 | CNc1c2c(nn1C)CCCC2 | inactive | inactive | inactive
18 | NC(=O)NS(=O)(=O)c1ccc(N)cc1 | inactive | inactive | inactive
19 | CCOC(N)=O | inactive | inactive | inactive
20 | CNCc1ccccc1 | inactive | inactive | inactive
21 | NS(=O)(=O)c1ccc(C(=O)O)cc1 | – | inactive | –
22 | O=S1(=O)OC(c2ccc(O)cc2)(c2ccc(O)cc2)c2ccccc21 | inactive | – | inactive
23 | NS(=O)(=O)c1ccc(NC(=O)CCC(=O)O)cc1 | inactive | inactive | inactive

Row | SMILES | Potency [1] | Potency [2] | outcome [3]
24 | CC(=O)Oc1cccc(O)c1 | inactive | inactive | inactive
25 | NC(=O)CCCCC1CCSS1 (stereo not given) | inactive | inactive | inactive
26 | CCCCCCCC(=O)OCC(O)CO (stereo not given) | inactive | inactive | inactive
27 | CC(=O)OC[C@H]1O[C@@](COC(C)=O)(O[C@H]2O[C@H](COC(C)=O)[C@@H](OC(C)=O)[C@H](OC(C)=O)[C@H]2OC(C)=O)[C@@H](OC(C)=O)[C@@H]1OC(C)=O | inactive | inactive | inactive
28 | O=c1[nH]c2cc(C(F)(F)F)c(N3CCOCC3)cc2n(CP(=O)(O)O)c1=O | inactive | inactive | inactive
29 | CCCCC1(COC(=O)CCC(=O)O)C(=O)N(c2ccccc2)N(c2ccccc2)C1=O | inactive | inactive | inactive
30 | CN1C[C@@H]2C[C@H]1CN2c1cc2c(cc1F)c(=O)c(C(=O)O)cn2C1CC1 | inactive | inactive | inactive
31 | CC1CCN(CCCC(=O)c2ccc(F)cc2)CC1 | – | inactive | –
32 | COc1ccc(C(=O)N2CCN(CC(=O)N3CCOCC3)CC2)cc1 | inactive | inactive | inactive
33 | O=c1[nH]cnc2nc[nH]c12 | inactive | inactive | inactive
34 | NNc1nnc(NN)c2ccccc12 | inactive | – | inactive
35 | Nc1ccncc1N | inactive | inactive | inactive
36 | Cc1cc(OI)c(C(C)C)cc1-c1cc(C(C)C)c(OI)cc1C | inactive | inactive | inactive
37 | O=C(O)CNC(=O)c1ccccc1I | inactive | – | inactive
38 | Cc1ccc(S(=O)(=O)NC(=O)NC2CCCCCCC2)cc1 | inactive | inactive | inactive
39 | c1ccc2[nH]ccc2c1 | inactive | inactive | inactive
40 | CCc1nnc(NS(=O)(=O)c2ccc(N)cc2)s1 | inactive | inactive | inactive
41 | CCN(CC)CCc1nc(-c2ccccc2)no1 | inactive | inactive | inactive
42 | COc1ccccc1OC(=O)Oc1ccccc1OC | inactive | inactive | inactive
43 | CC1CCc2cc(F)cc3c(=O)c(C(=O)O)cn1c23 (stereo not given) | inactive | inactive | inactive
44 | O=C(O)c1ccc[n+]([O-])c1 | inactive | inactive | inactive
45 | CC(N)CCCC(C)(C)O (stereo not given) | inactive | inactive | inactive
46 | Cc1ccsc1C(=CCCN1CCC[C@@H](C(=O)O)C1)c1sccc1C | inactive | inactive | inactive

Row | SMILES | Potency [1] | Potency [2] | outcome [3]
47 | CCCCCCCCCCCCCCCCN | inactive | inactive | inactive
48 | CC(=O)Oc1cccc(C)c1 | – | inactive | –
49 | NC(N)=NS(=O)(=O)c1ccc(N)cc1 | – | inactive | –
50 | CCCCCCCCCCCCCCCCC(C(=O)O)C(O)(CC(=O)O)C(=O)O (stereo not given) | inactive | – | inactive
51 | C=CCSCC1Nc2cc(Cl)c(S(N)(=O)=O)cc2S(=O)(=O)N1 (stereo not given) | inactive | inactive | inactive
52 | NS(=O)(=O)c1cc2c(cc1C(F)(F)F)NCNS2(=O)=O | inactive | inactive | inactive
53 | CCOC(=O)[C@H](CCc1ccccc1)N[C@@H](C)C(=O)N1CCC[C@H]1C(=O)O | inactive | inactive | inactive
54 | Cc1cc(-n2nc3ccc(Cl)cc3n2)c(O)c(C(C)(C)C)c1 | inactive | inactive | inactive
55 | Cc1onc(-c2ccccc2)c1-c1ccc(S(N)(=O)=O)cc1 | inactive | inactive | inactive
56 | CCCCCCCCCCC(CO)CCCCCCCC (stereo not given) | – | inactive | inactive
57 | CCS(=O)(=O)CCn1c([N+](=O)[O-])cnc1C | – | inactive | inactive
58 | O=C1CC[C@@H](C(=O)O)N1 | – | inactive | inactive
59 | CCOc1ccc(C(=O)OCCN(CC)CC)cc1 | – | inactive | inactive
60 | CC(C)c1cc2c(cc1S(=O)(=O)O)[C@@]1(C)CCC[C@@](C)(C(=O)O)[C@@H]1CC2 | – | inactive | inactive
61 | COc1ccc(NS(=O)(=O)c2ccc(N)cc2)nn1 | – | inactive | inactive
62 | CC(C)CCOC(=O)c1ccc(N(C)C)cc1 | – | 6.42 µM (active) | inactive
63 | O=C(O)c1cc(=O)c2ccccc2o1 | – | inactive | inactive
64 | Cc1c(NC(=O)c2cccnc2)c(=O)n(-c2ccccc2)n1C | – | inactive | –
65 | CC(CSC(=O)c1ccccc1)C(=O)N1C[C@@H](Sc2ccccc2)C[C@H]1C(=O)O (stereo not given in full) | – | inactive | inactive
66 | Cc1cccc(C)c1NC(=O)CC12CCCN1CCC2 | – | inactive | –
67 | O=C(CCBr)N1CCN(C(=O)CCBr)CC1 | – | inactive | –
68 | CCOc1cc(NC(C)=O)ccc1C(=O)OC | – | inactive | inactive
69 | O=C(O)Cc1ccc(CCNS(=O)(=O)c2ccc(Cl)cc2)cc1 | – | inactive | inactive

Row | SMILES | Potency [1] | Potency [2] | outcome [3]
70 | NC(=O)c1ccc([N+](=O)[O-])cc1Cl | – | inactive | inactive
71 | O=C(NCCCN1CCOCC1)c1ccc(Cl)cc1 | – | inactive | inactive
72 | O=C(O)COC(=O)Cc1ccccc1Nc1c(Cl)cccc1Cl | – | inactive | inactive
73 | CCN(CC)CC1CCCCN1CC(=O)N1c2ccccc2C(=O)Nc2cccnc21 (stereo not given) | – | inactive | inactive
74 | CC(=O)N(CC(O)CO)c1c(I)c(C(=O)NCC(O)CO)c(I)c(C(=O)NCC(O)CO)c1I (stereo not given) | – | inactive | –
75 | CC(C)C[C@@H](N)C(=O)O | – | inactive | –
76 | CC(=O)SC[C@@H](Cc1ccccc1)C(=O)NCC(=O)OCc1ccccc1 | – | inactive | inactive
77 | N[C@@H](Cc1ccc(O)cc1)C(=O)O | – | inactive | inactive
78 | O[C@@H]1CO[C@H]2[C@@H]1OC[C@@H]2O | – | inactive | inactive
79 | Cc1ccc(S(=O)(=O)NC(=O)NC2CCCCC2)cc1 | – | inactive | inactive
80 | CCN1CC(CCN2CCOCC2)C(c2ccccc2)(c2ccccc2)C1=O (stereo not given) | – | inactive | inactive
81 | CN1CCN(C(=O)C2CCCCC2)CC1 | – | inactive | inactive
82 | OCc1ccc(Cl)cc1Cl | – | inactive | inactive
83 | NC(N)=NCCN1CCCCCCC1 | – | inactive | inactive
84 | Cc1ccccc1N=Nc1ccc(N=Nc2c(O)ccc3ccccc23)c(C)c1 | – | inactive | –
85 | Cc1cc(NC(=O)C2=C(O)c3ccccc3S(=O)(=O)N2C)no1 | – | inactive | inactive
86 | CCCCCC(C)N (stereo not given) | – | inactive | inactive
87 | CC(C)(C)C(=O)OCOC(=O)[C@@H]1N2C(=O)[C@@H](NC(=O)[C@H](N)c3ccccc3)[C@H]2SC1(C)C | – | inactive | –
88 | Nc1c2c(nc3c1CCC3)CCCC2 | – | inactive | –
89 | COc1nccnc1NS(=O)(=O)c1ccc(N)cc1 | – | inactive | inactive
90 | C[C@@H]1O[C@@H](OC[C@H]2O[C@@H](Oc3c(-c4ccc(O)c(O)c4)oc4cc(O)cc(O)c4c3=O)[C@H](O)[C@@H](O)[C@@H]2O)[C@H](O)[C@H](O)[C@H]1O | – | inactive | –
91 | O=C(/C=C/c1ccccc1)OCc1ccccc1 | – | – | inactive
